{"source": "PubChem BioAssay (NCI)", "note": "The panel holds about 83,000 compounds, 20% with a hit somewhere; the sample as a whole holds those more often.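 Treatment: one concentration, 48 hours, 96-well format. Scoring: percent growth, with anything below 10 considered active.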 Activity calls are given as the source filed them.", "data": [{"test_system": "NCI/ADR-RES ovarian", "test": "NCI-60 one-dose screen, 48 h (100 = growth as untreated, 0 = no growth, -100 = all killed)", "conditions": "10 µM unless noted", "values": [{"smiles": "CC1=CC[C@@H]2C(C)(C)C(=O)CC[C@@]2(C)[C@@H]1COc1ccc2ccc(=O)oc2c1", "growth": "28.4% (inactive)"}, {"smiles": "COc1ccc(/C=C2\\N=C(Nc3ccccc3)N(NC(=O)c3ccccn3)C2=O)cc1", "growth": "97% (inactive)"}, {"smiles": "COc1ncc(-c2ccc3nccc(C#CCCCCC(=O)NO)c3c2)cc1NS(=O)(=O)c1ccc(F)cc1F", "growth": "55.3% (inactive)"}, {"smiles": "COc1ccc2c(c1)C(C)Cc1c(Cl)ncnc1N2C", "note": "(stereo not drawn)", "growth": "2.03% (active)"}, {"smiles": "CC[C@@H]1NC(=O)[C@@H]2CCCCN2C(=O)[C@@H]2CCCN2C(=O)[C@@H](NC(=O)[C@H](Cc2cc(F)cc(F)c2)NC(=O)Nc2ccc(C3CC3)cc2F)[C@H](C)OC(=O)[C@@H]2C[C@@H](C)CN2C1=O", "growth": "14% (inactive)"}, {"smiles": "CCN(CC)c1cc(N)c(Cc2c(N)cc(N(CC)CC)cc2Cl)c(Cl)c1", "growth": "81.5% (inactive)"}, {"smiles": "O=C1COCCN1c1ccc(Nc2nc(Cl)nc(N3CCOCC3)n2)cc1", "growth": "97.6% (inactive)"}, {"smiles": "Cn1cc(-c2nnc(-c3cn(C)c4ncc(Br)cc34)s2)c2cc(Br)ccc21", "growth": "102% (inactive)"}, {"smiles": "Nc1ccc2c(c1)Cc1cc(NC(=O)C(F)(F)F)ccc1-2", "growth": "104% (inactive)"}, {"smiles": "COc1ccc(-c2cc(-c3ccc(Cl)cc3)nc(NCCCCNc3ccnc4cc(Cl)ccc34)n2)cc1", "growth": "72.2% (inactive)"}, {"smiles": "C#C[C@]1(O)CC[C@H]2[C@@H]3CC=C4c5nc(Nc6ccc(OC)cc6OC)sc5CC[C@]4(C)[C@H]3CC[C@@]21C", "growth": "50.3% (inactive)"}, {"smiles": "CNC(=O)c1cc(Oc2ccc3nc(NC(=O)c4ccc5ncccc5c4)sc3c2)ccn1", "growth": "88.8% (inactive)"}, {"smiles": "COc1ncc(-c2ccc3nccc(C#CCCCCC(=O)O)c3c2)cc1NS(=O)(=O)c1ccc(F)cc1F", "growth": "56% (inactive)"}, {"smiles": "CCc1ccc(C2=C/C(=C/c3ccccc3)C(=O)N2CCc2ccc(S(N)(=O)=O)cc2)cc1", "growth": "104% (inactive)"}, {"smiles": "Cc1ccc(-c2cn(C/C=C3\\C=CN(S(=O)(=O)c4ccccc4)CC3)nn2)cc1", "growth": "99.6% (inactive)"}, {"smiles": "CCN1c2ccccc2C(Cl)(c2ccc(N(C)C)cc2)c2ccccc21", "growth": "85.8% (inactive)"}, {"smiles": "COc1ccc(-c2ccc(NNC(=O)c3ccc(F)cc3)nn2)cc1OC", "growth": "65.4% (inactive)"}, {"smiles": "c1ccc(-c2nnc(-c3c[nH]c4ncccc34)s2)cc1", "growth": "95.7% (inactive)"}, {"smiles": "COc1c(B(O)O)cccc1-c1nc2ccc3[nH]ncc3c2c2c1CCC2", "growth": "81.4% (inactive)"}, {"smiles": "O=C1/C(=C\\c2cccn2Cc2ccccc2)c2ccccc2N1c1c(Cl)cccc1Cl", "growth": "70.9% (inactive)"}, {"smiles": "CN(C)c1ccc(-c2ccc(-c3ccc(C(=N)N)cc3)s2)cc1", "growth": "46.3% (inactive)"}, {"smiles": "CC(C)(C)c1cc(C(=O)Nc2ccc(C(=O)NCCN)cc2)cc(C(C)(C)C)c1", "growth": "92.4% (inactive)"}, {"smiles": "CC1=CC[C@@H]2C(C)(C)[C@@H](O)CC[C@@]2(C)[C@@H]1COc1ccc2ccc(=O)oc2c1", "growth": "17.5% (inactive)"}, {"smiles": "CCn1cc(-c2cc(-c3ccc(Cl)cc3)nc(N)n2)c(-c2ccc(Br)cc2)n1", "growth": "80.3% (inactive)"}, {"smiles": "COc1cc(-c2cc(-c3ccc(Nc4ncnc5cc(Cl)ccc45)cc3)nc(N3CCCCC3)n2)cc(OC)c1OC", "growth": "104% (inactive)"}, {"smiles": "Cn1cc(-c2nnc(-c3ccccc3)s2)c2cc(Br)cnc21", "growth": "90.4% (inactive)"}, {"smiles": "CC(=O)Nc1ccc2nc3ccc(NC(C)=O)cc3[n+](-c3ccccc3)c2c1", "growth": "107% (inactive)"}, {"smiles": "Cc1cccc(C[C@H](NC(=O)Nc2ccc(Cl)cc2F)C(=O)N[C@@H]2C(=O)N3C[C@H](O)C[C@H]3C(=O)N3CCCC[C@H]3C(=O)N[C@@H](C)C(=O)N3C[C@H](C)C[C@H]3C(=O)O[C@H]2C)c1", "growth": "89.9% (inactive)"}, {"smiles": "COc1ccc(NC(=S)NNc2ccc(-c3ccc(OC)c(OC)c3)nn2)cc1", "growth": "111% (inactive)"}, {"smiles": "Cn1cc(-c2nnc(-c3cn(C)c4ncccc34)s2)c2ccccc21", "growth": "48% (inactive)"}, {"smiles": "Fc1cc2[nH]ncc2c2c3c(c(-c4cn[nH]c4C(F)(F)F)nc12)C1CCC3C1", "note": "(stereo not drawn)", "growth": "55.7% (inactive)"}, {"smiles": "COc1ccc2nc3cc(Cl)ccc3c(Nc3ccc(O)cc3)c2c1", "growth": "71.2% (inactive)"}, {"smiles": "CCOC(=O)n1cc(C2=C(c3ccc(OC)c(OC)c3)COC2=O)c2ccccc21", "growth": "8.29% (active)"}, {"smiles": "C[n+]1c(-c2ccccc2)c2cc(N)ccc2c2ccccc21", "growth": "100% (inactive)"}, {"smiles": "Fc1cc2[nH]ncc2c2c3c(c(-c4cn[nH]c4)nc12)CCCC3", "growth": "34.7% (inactive)"}, {"smiles": "CCN(CC)c1ccc2cc(NC(=O)OCCNC(=O)CCNC(=O)[C@H](CC(C)C)NC(=O)C(C)(C)NC(=O)C(C)(C)NC(=O)[C@H](CC(C)C)NC(=O)CCNC(=O)C(C)(C)NC(=O)[C@H](CC(C)C)NC(=O)CCNC(=O)[C@@](C)(CC)NC(=O)[C@H](C)NC(=O)CCNC(=O)C(C)(C)NC(=O)[C@H](C)NC(=O)[C@@H]3CCCN3C(=O)[C@@](C)(CC)NC(=O)[C@H](Cc3ccccc3)NC(=O)C3CCCN3C(=O)C(C)(C)NC(=O)C3CCCN3C(=O)C(C)(C)NC(C)=O)c(=O)oc2c1", "note": "(stereo partly drawn)", "growth": "-93.5% (active)"}, {"smiles": "COc1cc(NCc2cn(-c3ccc(C(=O)O)cc3)nc2-c2ccc(C(=O)O)cc2)cc(OC)c1OC", "growth": "107% (inactive)"}, {"smiles": "CC(C)CCSc1nc(N)nc2nc[nH]c12", "growth": "104% (inactive)"}]}]}
